Paper PMC4336329 (PLoS ONE, 2015)
About 14,000 (4.5%) of roughly 310,000 compounds showed an effect of 50% or more. Effects have a minus sign here. The list comes from a sample in which strong results are over-represented; it also holds similar structures and randomly drawn compounds.

These compounds were tested against human ether-à-go-go-related gene (hERG) potassium channel (human, UniProt Q12809) (assay: primary screen, population patch clamp on CHO cells stably expressing hERG; higher = less effect of the substance).
human ether-à-go-go-related gene (hERG) potassium channel, sequence (Q12809 whole entry, looked up): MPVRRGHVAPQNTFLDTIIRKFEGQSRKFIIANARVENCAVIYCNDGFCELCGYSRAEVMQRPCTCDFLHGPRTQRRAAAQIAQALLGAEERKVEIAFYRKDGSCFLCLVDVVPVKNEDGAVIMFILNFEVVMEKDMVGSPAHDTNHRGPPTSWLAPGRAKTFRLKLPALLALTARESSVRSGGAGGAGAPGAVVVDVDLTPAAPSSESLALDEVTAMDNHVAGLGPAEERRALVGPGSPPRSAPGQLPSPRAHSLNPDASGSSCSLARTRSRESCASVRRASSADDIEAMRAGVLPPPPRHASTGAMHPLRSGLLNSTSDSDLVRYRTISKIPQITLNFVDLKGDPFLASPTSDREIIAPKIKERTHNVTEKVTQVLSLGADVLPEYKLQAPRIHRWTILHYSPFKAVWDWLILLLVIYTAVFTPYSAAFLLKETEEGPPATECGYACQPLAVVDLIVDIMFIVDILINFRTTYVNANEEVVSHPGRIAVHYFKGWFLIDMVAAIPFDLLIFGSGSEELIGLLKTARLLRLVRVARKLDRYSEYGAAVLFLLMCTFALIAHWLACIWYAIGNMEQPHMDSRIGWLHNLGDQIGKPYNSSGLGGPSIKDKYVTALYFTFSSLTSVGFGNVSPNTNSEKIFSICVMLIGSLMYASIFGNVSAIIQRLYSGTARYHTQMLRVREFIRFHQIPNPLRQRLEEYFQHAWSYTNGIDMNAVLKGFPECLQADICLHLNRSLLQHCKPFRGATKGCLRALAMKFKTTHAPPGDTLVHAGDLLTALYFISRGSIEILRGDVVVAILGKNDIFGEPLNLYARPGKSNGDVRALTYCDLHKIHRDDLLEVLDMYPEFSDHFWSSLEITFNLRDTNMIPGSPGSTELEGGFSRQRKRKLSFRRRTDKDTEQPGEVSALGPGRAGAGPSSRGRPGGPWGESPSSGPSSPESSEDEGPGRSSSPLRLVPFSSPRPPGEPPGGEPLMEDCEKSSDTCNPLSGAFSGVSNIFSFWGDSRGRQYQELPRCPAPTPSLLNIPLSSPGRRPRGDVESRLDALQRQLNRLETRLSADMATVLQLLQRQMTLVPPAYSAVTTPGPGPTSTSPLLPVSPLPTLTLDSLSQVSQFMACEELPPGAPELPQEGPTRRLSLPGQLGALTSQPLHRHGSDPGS
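Also: peak tail current of the secondary pulse compared with the same well before compound.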

| SMILES | hERG current change (%, negative = inhibition) at 10uM [%] |
| --- | --- |
| COc1ccc(NC(=O)C2CC2)cc1-n1cnnn1 | 5.86 |
| Cc1ccc(C(NC(=O)c2ccccc2S(C)(=O)=O)c2ccccc2)cc1 (centres unmarked) | -30.3 |
| COc1cc(NC(=O)c2ccc(COCC(F)(F)F)o2)cc(OC)c1OC | -16.8 |
| CC(=O)c1cc2c(C)cc(=O)oc2cc1O | 1.77 |
| CC1=C(C(=O)OCCBr)C(c2cccc3ccccc23)NC(=O)N1 (centres unmarked) | 17.5 |
| CCOC(=O)C1(Cc2cccc(OC)c2)CCN(CCO)CC1 | -54.3 |
| Cc1ccc(C(=O)N2CCN(c3nc4ccccc4n3C)CC2)cc1 | -70.3 |
| O=C(CCNC(=O)C1CCN(S(=O)(=O)c2ccccc2)CC1)NCc1ccc(Cl)cc1 | 8.88 |
| CN(C(=O)c1cccnc1)c1nnc(-c2cnccn2)s1 | 8.06 |
| O=c1cc2c(nn1Cc1ccc(Cl)cc1)-c1ccccc1CC2 | -13.6 |
| O=C(NCCc1ccc(F)cc1)C(=O)NCC1CCCN1S(=O)(=O)c1cccs1 (centres unmarked) | -57.6 |
| CC1CCCC(C)N1CC(O)COc1ccc(Cl)cc1 (centres unmarked) | -65 |
| COc1ccc(NC(=O)C2CCN(c3cnccn3)CC2)cc1OC | 15.5 |
| COc1cc(CC(=O)NNC(=O)c2cc(C)oc2C)cc(OC)c1OC | 24.1 |
| Cc1nn(C)c(Cl)c1CN1CCCC(CCC(=O)NCc2ccccc2F)C1 (centres unmarked) | -27 |
| COc1ccc(N2CCN(CC(=O)Nc3ccccc3SC)CC2)cc1 | -5.77 |
| Cc1ccc(CS(=O)Cc2ccc(C(=O)N3CCN(c4ccc(F)cc4)CC3)o2)cc1 (centres unmarked) | -52.9 |
| COC(=O)c1ccc(-c2c(-c3ccccc3)ncc3cc(F)ccc23)cc1 | 7.97 |
| CCN1CCN(c2ccc(NC(=O)c3ccc4c(c3)OCO4)cc2)CC1 | -54.5 |
| Cc1ccc(NC(=O)CCNC(=O)c2ccc([N+](=O)[O-])cc2)cc1C | -0.694 |
| CCOC(=O)C1CCN(S(=O)(=O)c2ccc3c4c2CC(=O)N4CC(C)S3)CC1 (centres unmarked) | -57.1 |
| Nc1nc(NCCc2ccccc2)nc(NCc2ccccc2)c1[N+](=O)[O-] | 20.4 |

| SMILES | hERG current change (%, negative = inhibition) at 10uM [%] |
| --- | --- |
| Br.COc1ccccc1OCC(=O)NN1Cc2ccccc2C1=N | 1.99 |
| COc1cnn(-c2ccc([N+](=O)[O-])cc2)c(=O)c1Cl | -2.52 |
| CCOC(=O)C1(Cc2ccccc2C(F)(F)F)CCN(C2CCSC2)CC1 (centres unmarked) | -25.2 |
| CC1CN(c2nc3ccccc3cc2-c2ccccc2)CC(C)O1 (centres unmarked) | -1.86 |
| CC1C(=O)C(C)C(c2ccc([N+](=O)[O-])cc2)NC1c1ccc([N+](=O)[O-])cc1 (centres unmarked) | -46 |
| CC1(C)Cc2c(sc3c2C2=NCCN2C=N3)CS1.Cl | -16.3 |
| C[C@H](NC(=O)c1ccco1)C(=O)N1CCCC1 | 21.7 |
| CCOC(=O)C(=O)Nc1ccc(OCc2ccccc2)cc1 | 20.2 |
| CN(C)C(=O)CCC(=O)N1CCCC(N2CCN(c3cccc(C(F)(F)F)c3)CC2)C1 (centres unmarked) | -12.3 |
| CCOc1ccc(NC(=O)Cn2sc3nc(C)cc(C)c3c2=O)cc1 | 4.94 |
| CCOc1ccccc1Cn1c(=O)oc2ccc(C)cc21 | 11.1 |
| CC1CC(C)(C)NC(=S)N1CC(=O)NCc1ccc(F)cc1 (centres unmarked) | 0.792 |
| O=c1[nH]c([N+](=O)[O-])nn1C(c1ccccc1)c1ccccc1 | -13.7 |
| O=C(OCC(=O)N1CCN(C(=O)c2ccco2)CC1)c1cc(-c2cccc(Br)c2)nc2ccccc12 | -19.6 |
| O=C(CN1CCN(C(=O)c2ccccc2)CC1)Nc1ccc(Br)cn1 | -74.4 |
| Br.O=C(c1ccc(Br)cc1)c1sc(N2CCOCC2)nc1-c1ccccc1 | -1.44 |
| C=CCNC(=O)C1CCN(S(C)(=O)=O)CC1 | -0.873 |
| CCOc1ccccc1CN1CCN(Cc2nc3c(s2)CCCC3)CC1CCO (centres unmarked) | -67.9 |
| CC(=O)N1C(Nc2ccc(Cl)cc2)CCN1c1ccccc1 (centres unmarked) | 9.96 |
| CC(C)CNC(=O)CSc1ccc(Cl)cc1 | -3.84 |
| O=C(c1ccc(CS(=O)Cc2ccccc2Cl)o1)N1CCN(c2cccc(Cl)c2)CC1 (centres unmarked) | -41.8 |
| COc1ccc(-c2nnn(Cc3nc(N)nc(N4CCCCC4)n3)n2)cc1 | -9.06 |

| SMILES | hERG current change (%, negative = inhibition) at 10uM [%] |
| --- | --- |
| O=C(CSc1nnc2scc(-c3ccc(Cl)cc3)n12)NCc1ccco1 | -15.9 |
| COc1cc(OC)c(S(=O)(=O)NC(C)C)cc1S(=O)(=O)NC(C)C | 2.64 |
| CCC(C)NCC(O)(c1ccc(Cl)cc1)c1ccc(Cl)cc1 (centres unmarked) | -37.7 |
| COc1ccc(OC)c(CN2CCN(C(=O)CNC(=O)c3cc(C)cc(C)c3)CC2)c1 | -42.7 |
| COc1ccc(-n2c(CN3CCN(c4ccc(F)cc4)CC3)nc3ccc([N+](=O)[O-])cc3c2=O)c(OC)c1 | -44.6 |
| C/C(=N\NC(=S)NC(C)C)c1ccc2c(c1)OCCO2 | -63.6 |
| CCOC(=O)/C=c1\s/c(=C\c2ccc(C(F)(F)F)cc2)c(=O)n1CC(=O)NCc1ccco1 | 5.47 |
| COc1cc(NC(=O)CN2C(=O)NC(c3ccccc3)(c3ccccc3)C2=O)cc(OC)c1 | 5.79 |
| CCCc1[nH]nc2c1C1(C(=O)N(CC)c3ccccc31)C(C#N)=C(N)O2 (centres unmarked) | -6.38 |
| CCOc1ncccc1C(=O)NCCc1ccc(Cl)cc1 | -5.75 |
| CC(C)Oc1ccc(C2CC(=O)N(c3ccccc3)C2=O)cc1 (centres unmarked) | 6.47 |
| O=C(O)c1cc(=O)n(Cc2ccccc2)c(=O)[nH]1 | 15 |
| CN(C)S(=O)(=O)c1cccc(COC(=O)CCNC(=O)c2ccc([N+](=O)[O-])cc2)c1 | -55.2 |
| CC(=O)C1C2c3ccccc3OC1(C)N=c1s/c(=C/c3cn(C)nc3C)c(=O)n12 (centres unmarked) | -0.454 |
| O=C(NCCc1cccs1)C1CCC(=O)N(CCc2cccc(F)c2)C1 (centres unmarked) | -26.1 |
| COc1cc([N+](=O)[O-])ccc1NC(=O)CN1CCOCC1 | 9.44 |
| CC(C)NC(=O)CN1C(=O)C(=O)c2ccccc21 | -9.78 |
| CCOC(=O)c1[nH]c(C)c(C(=O)N(C)C)c1C | 4.87 |
| C/C(O)=C/c1nc2ccccc2[nH]c1=O | -5.26 |
| CCOC(=O)c1c(C)[nH]c(C(=O)COC(=O)C23CC4CC(CC(Cl)(C4)C2)C3)c1C | 11.6 |
| O=C1OC(N2CCN(C/C=C/c3ccccc3)CC2)c2ccccc21 (centres unmarked) | 9.57 |
| Cc1ccc(OCC(O)Cn2c(=N)n(CCN3CCOCC3)c3ccccc32)cc1.Cl (centres unmarked) | -43.6 |

| SMILES | hERG current change (%, negative = inhibition) at 10uM [%] |
| --- | --- |
| Cc1ccn2c(C(=O)CSc3ccc(Cl)cc3)c(C)nc2c1 | 7.28 |
| Cc1nnc(-c2cnn(-c3ccccc3)c2N)n1Cc1ccccc1 | -1.94 |
| CSc1cccc(CN2CCN(CCc3ccccc3)C(CCO)C2)c1 (centres unmarked) | -80.4 |
| N#CC1=C(SCC(=O)Nc2cccc3cccnc23)NC(=O)C(C#N)C12CCCCC2 (centres unmarked) | -20.7 |
| CCOc1cccc(CN2CCCC(N3CCN(c4cccc(Cl)c4)CC3)C2)c1O (centres unmarked) | -58.7 |
| CC(C)Cn1c(=O)c2c(nc3n2CC(C)CN3Cc2ccccc2)n(C)c1=O (centres unmarked) | -83.3 |
| Cn1c(CN2CCN(C(=O)c3ccccc3Cl)CC2)nc2cc([N+](=O)[O-])ccc21 | -70.7 |
| CCN1CCN(C2=C(NS(=O)(=O)c3ccc(NC(C)=O)cc3)C(=O)c3ccccc3C2=O)CC1 | 7.39 |
| Cc1cc(C)n(-c2nc(SCCN(C)C)c3c4c(sc3n2)CCCC4)n1 | -53.7 |
| COc1ccc(CN2CC(=O)N(c3ccc(C)c(C)c3)C2=S)cc1OC | 12.2 |
| Cc1ccc(CN2CCCC(C(=O)N3CCCC3)C2)cc1.O=C(O)C(=O)O (centres unmarked) | -5.83 |
| O=C(Nc1cccc(-c2cscn2)c1)C1CCN(Cc2ccsc2)CC1 | -65 |
| Cc1cccc(N2CCN(CC(=O)NCC3CCCCC3)CC2)c1C.Cl | -6.63 |
| CNC(=O)NC(=O)C(C)OC(=O)c1cc2c(s1)CCCCC2 (centres unmarked) | -7.89 |
| CC1(C)CC(=O)C=C(NC2CCCCCC2)C1 | -1.93 |
| CCOc1ccc(C2CC(=O)N(Nc3ccc([N+](=O)[O-])cc3[N+](=O)[O-])C2=O)cc1 (centres unmarked) | -51.7 |
| CC1(C)C(=O)Nc2ccccc2N1C(=O)COc1ncnc2c(Cl)cc(Cl)cc12 | -9.51 |
| O=S(=O)(Nc1c(O)ccc2ccccc12)c1cccc2ccccc12 | 6.79 |
| CC(C)(C)c1ccc(C(=O)Nc2cccc3ncccc23)cc1 | -2.82 |
| O=c1c2ccccc2nc(/C=C/c2cccc([N+](=O)[O-])c2)n1CCCO | -43 |
